Inconclusive results are not listed. Active and inactive are the calls of the source. Unless noted, calls come from the whole dose curve; as a rule, active = well fitted curve in the direction sought with a large enough effect; inconclusive = small, poorly fitted or top-dose-only effect, or another doubt; inactive = no such curve, though single readings can be large; an effect the other way counts as inactive or inconclusive.

For experiment [1], the target named is ATP-dependent 6-phosphofructokinase (Trypanosoma brucei brucei) (UniProt O15648). The experiment in a line: qHTS Assay to Find Inhibitors of T. brucei phosphofructokinase: hit validation (AID 492961).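 Note: luminescence reports ADP formed as PFK phosphorylates fructose-6-phosphate with ATP.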 The gist of the method:
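ADP-Glo luminescence read-out of ADP formed by 1.25 nM PFK from 0.1 mM ATP and 0.5 mM F6P (TEA pH 8.0, 45 min, RT). Compounds titrated; activity normalized to no-enzyme and full-enzyme controls.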

Experiment [2] can be described thus: S16 Schwann cell PMP22 intronic element beta-lactamase assay (AID 624044; calls by dose curve; note: nearly all actives have a fitted effect of over 15% in size; note: potency is the fitted concentration of half-maximal effect). An outline of the steps: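 Beta-lactamase reporter under a PMP22 intronic regulatory element in stable S16 rat Schwann cells; 24 h compound exposure. 460 nm blue signal normalized between DMSO (0%) and potassium clavulanate, with 535 nm FRET tracking viability; curves classed by r2 and response.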

Experiment [3] deals with ATS189. The experiment in a line: qHTS profiling for inhibitors of Plasmodium falciparum proliferation (AID 504749). Note: nearly all actives have a fitted effect of over 60% in size. Note: potency is the fitted concentration of half-maximal effect. As to conditions: P. falciparum in erythrocytes, SYBR Green DNA, 72 h; series mostly up to 12.8 µM. The gist of the method: (§1)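 SYBR Green fluorescence of parasite DNA, read after lysis and overnight dark incubation, measured growth over 72 h in erythrocyte culture at 0.3% parasitemia and 2.5% hematocrit. Data normalised to DMSO and 0.29 uM artemisinin, with plate-drift correction.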

Experiment [4] deals with ATS95. The description is as above. As to conditions: P. falciparum in erythrocytes, SYBR Green DNA, 72 h; series mostly up to 12.8 µM. The gist of the method:
as §1

The subject of experiment [5] is CP203. The description is as above. As to conditions: P. falciparum in erythrocytes, SYBR Green DNA, 72 h; series mostly up to 12.8 µM. The gist of the method:
as §1

Experiment [6] concerns CP247. The experiment is described as above. Particulars: P. falciparum in erythrocytes, SYBR Green DNA, 72 h; series mostly up to 12.8 µM. The gist of the method: as §1
Experiment [7] concerns CP250. The experiment is described as above. Particulars: P. falciparum in erythrocytes, SYBR Green DNA, 72 h; series mostly up to 12.8 µM. The gist of the method: as §1
The test system of experiment [8] is CP260. Described as above. As to conditions: P. falciparum in erythrocytes, SYBR Green DNA, 72 h; series mostly up to 12.8 µM. An outline of the steps: as §1
The test system of experiment [9] is CP266. The experiment is described as above. As to conditions: P. falciparum in erythrocytes, SYBR Green DNA, 72 h; series mostly up to 12.8 µM. The gist of the method:
as §1

The subject of experiment [10] is CP297. Described as above. As to conditions: P. falciparum in erythrocytes, SYBR Green DNA, 72 h; series mostly up to 12.8 µM. The gist of the method: as §1
Experiment [11] concerns CP335. Described as above. Particulars: P. falciparum in erythrocytes, SYBR Green DNA, 72 h; series mostly up to 12.8 µM. An outline of the steps:
as §1

Experiment [12] concerns DIV17. Described as above. Particulars: P. falciparum in erythrocytes, SYBR Green DNA, 72 h; series mostly up to 12.8 µM. The gist of the method: as §1
For experiment [13], the system named is Dd2. Described as above. Particulars: P. falciparum in erythrocytes, SYBR Green DNA, 72 h; series mostly up to 12.8 µM. The gist of the method:
as §1

Experiment [14] has as its system HB3. The description is as above. Particulars: P. falciparum in erythrocytes, SYBR Green DNA, 72 h; series mostly up to 12.8 µM. An outline of the steps:
as §1

The subject of experiment [15] is P93_24. The experiment is described as above. As to conditions: P. falciparum in erythrocytes, SYBR Green DNA, 72 h; series mostly up to 12.8 µM. An outline of the steps: as §1
In experiment [16] the test system is P94_40. The description is as above. As to conditions: P. falciparum in erythrocytes, SYBR Green DNA, 72 h; series mostly up to 12.8 µM. The gist of the method: as §1
Experiment [17] deals with TAB113. The experiment is described as above. Particulars: P. falciparum in erythrocytes, SYBR Green DNA, 72 h; series mostly up to 12.8 µM. The gist of the method: as §1
The test system of experiment [18] is TAB165. The experiment is described as above. As to conditions: P. falciparum in erythrocytes, SYBR Green DNA, 72 h; series mostly up to 12.8 µM. The gist of the method: as §1
The nature of experiment [19]: Confirmation and Secondary Assay for Modulators of Hemoglobin Beta Chain Splicing at IVS2 654 locus (AID 910).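 Note: HeLa cells stably carrying EGFP split by mutant beta-globin IVS2-654 intron; per-well total GFP intensity by laser scanning cytometry after 2-day treatment.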 An outline of the steps:
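Readout: per-well total peak green fluorescence (488 nm ex, 500–520 nm em) from objects 5–250 µm, reflecting correct splicing of an EGFP-654 reporter. Compounds were applied for 2 days at 37 °C to overnight-plated HeLa EGFP-654 cells; controls were DMSO and 500 nM IVS2-654 PNA.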

Experiment [20] concerns ICS. The experiment in a line: qHTS profiling for inhibitors of Plasmodium falciparum proliferation (AID 504749). Note: nearly all actives have a fitted effect of over 60% in size. Note: potency is the fitted concentration of half-maximal effect. Particulars: P. falciparum in erythrocytes, SYBR Green DNA, 72 h; series mostly up to 12.8 µM. The gist of the method:
as §1

Chain of ATP-dependent 6-phosphofructokinase (Trypanosoma brucei brucei) (O15648 whole entry, looked up): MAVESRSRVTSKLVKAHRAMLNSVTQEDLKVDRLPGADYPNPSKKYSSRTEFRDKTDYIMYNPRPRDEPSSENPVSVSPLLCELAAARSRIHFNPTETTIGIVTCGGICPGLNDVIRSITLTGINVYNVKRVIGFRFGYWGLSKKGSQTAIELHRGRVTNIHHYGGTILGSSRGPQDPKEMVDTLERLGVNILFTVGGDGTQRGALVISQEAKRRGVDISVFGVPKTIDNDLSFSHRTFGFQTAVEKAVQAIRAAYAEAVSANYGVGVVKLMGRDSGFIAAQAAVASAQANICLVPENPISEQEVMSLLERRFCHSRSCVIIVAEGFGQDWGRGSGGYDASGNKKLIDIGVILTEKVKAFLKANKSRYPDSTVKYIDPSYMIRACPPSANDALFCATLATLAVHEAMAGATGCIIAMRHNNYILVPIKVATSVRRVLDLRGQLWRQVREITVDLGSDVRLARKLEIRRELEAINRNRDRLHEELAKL

Regarding `CC(=O)OC1CCC2C3CCc4cc(O)ccc4C3CCC12C` (stereo unspecified), the molecule was called inactive in experiment [1]. Moreover, the Potency result in [2], in experiment [3], in [4], in experiment [5], in [6] and in experiment [7] was “inactive” each time. For the same molecule, the Potency entry in experiment [8], in experiment [9], in [10], in experiment [11], in experiment [12] and in experiment [13] was “inactive” throughout. Moreover, the Potency result in experiment [14], in experiment [15], in experiment [16], in [17] and in [18] was “inactive” in each case.
Turning to `OCC1OC([S-])[C@H](O)C(O)C1O.[Au+]` (stereo partly specified), the Potency entry in experiment [19], in experiment [2], in [3], in [4], in experiment [5] and in [6] was “inactive” throughout. Further, the Potency entry in [7], in experiment [8], in [9], in experiment [10], in experiment [11] and in experiment [12] was “inactive” throughout. Further, the Potency entry in experiment [13], in experiment [14], in experiment [20], in experiment [15], in [16] and in [17] was “inactive” each time. In experiment [18], the Potency entry was “inactive”. In experiment [1], the call was inactive.
Consider `NC(C(=O)O)[C@@H]1CC(Cl)=NO1` (stereo partly specified), for which the Potency entry in experiment [19] is “inactive”. In [1], the molecule was classed as inactive. The Potency in [3] was 2820 nM (active); in [4], 1000 nM (active); in experiment [5], 3380 nM (active); in experiment [6] it was 3160 nM (active); in experiment [7], 2820 nM (active); in experiment [8], 891 nM (active). Further, the Potency in [9] is 3790 nM (active); in experiment [10] it was 3380 nM (active); in experiment [11], 1200 nM (active); in [12] it was 3380 nM (active); in [13], 708 nM (active); in experiment [14] it was 1780 nM (active). The Potency was 891 nM (active) in experiment [20]; 1000 nM (active) in experiment [15]; 1120 nM (active) in experiment [16]; 1000 nM (active) in experiment [17]; 1000 nM (active) in [18].
`COc1c(O)cc(O)cc1O`: in [19], the Potency result was “inactive”.
As for `CC(=O)[C@]1(O)CCC2C3C=C(Cl)C4=CC(=O)C5CC5[C@@]4(C)C3CC[C@]21C` (stereo partly specified), in [1], the molecule was called inactive. Besides, the Potency entry in experiment [2], in [3], in [4], in experiment [5], in experiment [7] and in [8] was “inactive” each time. Moreover, the Potency result in experiment [9], in experiment [10], in experiment [11], in [12], in [13] and in [14] was “inactive” throughout. Besides, the Potency entry in [20], in [15], in experiment [16], in experiment [17] and in experiment [18] was “inactive” throughout.
For the molecule `C/C1=C2N=C(/C=C3N=C(/C(C)=C4\[N-]C(C)(C5N=C1C(C)(CCC(=O)NCC(C)OP(=O)([O-])O[C@H]1C(O)C(n6cnc7cc(C)c(C)cc76)O[C@@H]1CO)C5CC(N)=O)C(C)(CC(N)=O)C4CCC(N)=O)C(C)(CC(N)=O)C\3CCC(N)=O)C(C)(C)C/2CCC(N)=O.[CH2-]C1OC(n2cnc3c(N)ncnc32)C(O)C1O.[Co]` (stereo partly specified), the Potency result in experiment [19], in experiment [3], in experiment [4], in experiment [5], in [6] and in [7] was “inactive” in each case. For the same molecule, the Potency entry in [8], in experiment [9], in [10], in experiment [11], in [12] and in experiment [13] was “inactive” in each case. For the same molecule, the Potency entry in [14], in experiment [15], in [16], in experiment [17] and in [18] was “inactive” each time. Also, in experiment [1], the outcome was inactive.
In the case of `C[C@]1(c2ccccc2)OC(C(=O)O)=CC1=O`, the outcome in experiment [1] was inactive. The Potency entry in experiment [2], in experiment [3], in experiment [4], in [5], in [6] and in experiment [7] was “inactive” each time. Further, the Potency entry in experiment [8], in [9], in experiment [10], in experiment [11], in experiment [12] and in experiment [13] was “inactive” each time. The Potency result in experiment [14], in [20], in [15], in experiment [16], in experiment [17] and in [18] was “inactive” throughout.
With `CCC(C)C(=O)OC1CCC=C2C=CC(C)C(CCC3CC(O)CC(=O)O3)[C@@H]21` (stereo partly specified), in [1], the result was inactive. Besides, the Potency entry in experiment [3], in experiment [4], in experiment [5], in experiment [6], in experiment [7] and in experiment [8] was “inactive” each time. Also, the Potency entry in [9], in experiment [10], in [11], in experiment [12], in experiment [14] and in experiment [20] was “inactive” each time. Moreover, the Potency result in experiment [15], in experiment [16] and in [18] was “inactive” throughout.
For the molecule `CO[C@]12C(COC(N)=O)C3=C(C(=O)C(C)=C(N)C3=O)N1CC1NC12` (stereo partly specified), in experiment [19], the Potency entry is “inactive”. The outcome in experiment [1] was inactive. For the same molecule, the Potency was 8910 nM (active) in experiment [2]; 1260 nM (active) in experiment [3]; 1000 nM (active) in experiment [4]; 1410 nM (active) in experiment [6]; 1120 nM (active) in experiment [7]; 398 nM (active) in experiment [13]. Besides, the Potency in experiment [14] was 1000 nM (active); in experiment [20], 355 nM (active); in experiment [15], 1000 nM (active); in experiment [16], 891 nM (active); in experiment [17], 891 nM (active); in [18] it was 447 nM (active).
As for `CCCC(=O)O[C@]1(C(=O)CO)CCC2[C@@H]3CCC4=CC(=O)CC[C@]4(C)C3C(O)C[C@]21C` (stereo partly specified), the Potency entry in experiment [19], in [2], in [3], in experiment [4], in [5] and in experiment [6] was “inactive” in each case. The Potency entry in experiment [7], in experiment [8], in [9], in experiment [10], in experiment [11] and in experiment [12] was “inactive” in each case. Further, the Potency result in experiment [13], in experiment [14], in experiment [20], in [15], in [16] and in [17] was “inactive” each time. Also, the Potency result in [18] was “inactive”. In addition, the outcome in [1] was inactive.
Take `CC(C)C1CCC(C(=O)NC(Cc2ccccc2)C(=O)O)CC1` (stereo unspecified): the Potency result in experiment [19], in experiment [2], in experiment [3], in [4], in experiment [5] and in experiment [6] was “inactive” each time. The Potency result in experiment [8], in experiment [10], in [11], in [12], in experiment [13] and in experiment [14] was “inactive” throughout. Also, the Potency entry in experiment [20], in experiment [15], in [17] and in experiment [18] was “inactive” each time. For the same molecule, the call in [1] was inactive.
For `CC1=C(CCC(=O)O)c2cc3nc(cc4[nH]c(cc5[nH]c(cc1n2)c(C)c5C(C)O)c(C)c4C(C)O)C(C)=C3CCC(=O)O` (stereo unspecified), in experiment [19], the Potency result is “inactive”.
For the molecule `CN1CC(=O)N=C1N`, the Potency result in experiment [19], in experiment [2], in experiment [3], in [4], in experiment [5] and in [6] was “inactive” throughout. In addition, the Potency entry in experiment [7], in [8], in experiment [9], in experiment [10], in experiment [11] and in experiment [12] was “inactive” in each case. Also, the Potency entry in experiment [13], in experiment [14], in [20], in experiment [15], in experiment [16] and in experiment [17] was “inactive” throughout. In addition, the Potency result in [18] was “inactive”. In experiment [1], the molecule was called inactive.

Source of the values: PubChem BioAssay (NCATS).
